# Screening data: PubChem, National Center for Advancing Translational Sciences (NCATS)
# Most compounds without a hit are left out; they make up all but 21% or so of the library.
# DT40 TDP1 no CPT – qHTS for Inhibitors of human tyrosyl-DNA phosphodiesterase 1 (TDP1): qHTS in cells in absence of CPT; DT40 Tdp1-/- hTDP1 cells, no CPT, ATP luminescence, 48 h; Potency, µM (highest dose often 46.2 µM), usual class: inhibitors; hit rate 15% among 420,000; AID 686978, 2013; note: nearly all actives have a fitted effect of over 55% in size
#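 No-CPT arm: Tdp1-/-;hTDP1 DT40 cells (400/well) plus compounds, incubated ≥48 hr at 37 °C. Readout CellTiter-Glo luminescence.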
# IL1B secr inh – blocks inflammasome-driven IL-1 beta release | activity change, % at 57.5 µM | hit rate 4.7% among 360,000 | THP-1 LPS/ATP IL-1B secretion, AlphaLISA, 16 h; hits give low values; in the data active = activity change below about -50%; inconclusive = mostly about -30% to -49%
#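 THP-1 cells pretreated 1 hr with compounds (up to 57.5 uM final), then stimulated with LPS (250 ng/mL final) plus ATP (1.25 mM final); secreted IL-1B measured by AlphaLISA after 16 hr, decreased signal indicating inhibition.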
# ClpP mod – qHTS Assay for Activators of ClpP; ATP-dependent Clp protease proteolytic subunit (Bacillus subtilis (strain 168)), P80244; purified B. subtilis ClpP, FRET peptide cleavage, 20 min; Potency, µM (doses to about 57.5 µM); hit rate 1.9% among 340,000; active = well fitted falling curve with a large enough effect; inconclusive = small, poorly fitted or top-dose-only effect; inactive = no such curve, though single readings can be large or run the other way; note: the source files actives as falling curves though it sought activators and does not explain the sign; nearly all actives have a fitted effect of over 65% in size
# Target sequence (P80244 whole entry, looked up): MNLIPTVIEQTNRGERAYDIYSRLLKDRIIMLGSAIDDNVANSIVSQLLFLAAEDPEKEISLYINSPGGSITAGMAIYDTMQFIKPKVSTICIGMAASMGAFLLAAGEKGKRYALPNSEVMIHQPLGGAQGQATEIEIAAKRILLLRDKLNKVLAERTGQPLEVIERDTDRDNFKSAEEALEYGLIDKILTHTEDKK
#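 Buffer: 100 mM Tris/HCl pH8, 100 mM KCl, 0.05% low protease BSA, 2.5% glycerol, 0.01% Tween-20. ClpP 10 microg/mL final; 20 min RT; delta FRET normalized to ADEP and DMSO controls.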
# DRD3 antagonist – D3 dopamine receptor (human) antagonism | P35462 | max response, negative = inhibition, % | hit rate 2.5% among 360,000 | D3R cells, DiscoveRx beta-arrestin luminescence, antagonist mode; hits give low values; in the data active = max response below about -50%; inconclusive = no clear call, values can overlap the other calls
# Target sequence (P35462 whole entry, looked up): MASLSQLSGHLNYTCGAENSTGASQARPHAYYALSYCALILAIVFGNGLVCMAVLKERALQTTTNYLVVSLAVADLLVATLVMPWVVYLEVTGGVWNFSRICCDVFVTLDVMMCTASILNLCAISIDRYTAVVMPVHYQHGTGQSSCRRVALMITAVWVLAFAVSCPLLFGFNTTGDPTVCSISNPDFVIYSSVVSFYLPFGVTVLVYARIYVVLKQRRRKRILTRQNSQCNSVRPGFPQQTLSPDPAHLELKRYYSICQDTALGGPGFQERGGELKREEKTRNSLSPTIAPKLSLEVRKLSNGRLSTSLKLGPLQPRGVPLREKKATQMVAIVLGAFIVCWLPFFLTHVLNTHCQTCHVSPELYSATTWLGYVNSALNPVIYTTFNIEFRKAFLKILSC
#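 Cells plated overnight at 1500 cells/well, then exposed to library compounds with dopamine controls for 90 minutes at 37 degrees C. DiscoveRx reagent added for 30–60 minutes at room temperature; luminescence read, quantitative HTS format.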
# DT40 TDP1 CPT – growth inhibition of DT40 Tdp1-/-;hTDP1 cells with camptothecin (screen for TDP1 inhibitors); chicken DT40 Tdp1-/-;hTDP1 cells + 20 nM CPT, ATP luminescence, 48 h; Potency, µM (series often up to 46.2 µM), most hits filed as inhibitors; hit rate 12% among 420,000; AID 686979; note: nearly all actives have a fitted effect of over 55% in size
#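 Chicken DT40 Tdp1-/- cells stably complemented with human TDP1 were seeded at 400 cells/well in medium containing 20 nM camptothecin, exposed to pin-transferred compounds, and grown at 37 °C for at least 48 hr. Viability was read as ATP luminescence.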
# D3 ag – agonists of human D3 dopamine receptor; D3R DiscoveRx beta-arrestin cells, luminescence, 90 min; max activation, %; hit rate 0.58% among 410,000; AID 652048; in the data active = max activation above about 30%
#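 Agonist-mode cell screen: cells plated at 1500/well and incubated overnight at 37 °C, then exposed to library compounds for 90 min at 37 °C. Detection reagent was added for 30–60 min at room temperature, and luminescence was read.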
# A number is an active result; – = inactive; ? = inconclusive; · = no result shown; ! = not confirmed by another sample; [ ] = another dose, or the depositor's remark. Unless noted, calls come from the whole dose curve; as a rule, active = well fitted inhibition curve with a large enough effect; inconclusive = small, poorly fitted or top-dose-only effect; inactive = flat fitted curve, though single readings scatter.
SMILES,DT40 TDP1 no CPT,IL1B secr inh,ClpP mod,DRD3 antagonist,DT40 TDP1 CPT,D3 ag
Cc1c(CCCl)c(Cl)n2c(nc3ccccc32)c1C#N,0.65µM,-113,–,-103,0.92µM,–
COc1cc(NS(=O)(=O)c2ccc(NC(C)=O)cc2)nc(OC)n1,–,–,–,–,–,–
CCOc1ccccc1Nc1sc(C(=O)c2ccccc2)c(N)c1C(=O)Nc1ccccc1,9.2µM,·,–,·,10.3µM,–
CSCCC(c1nc2ccccc2[nH]1)n1c(-c2cc(C(F)(F)F)cc(C(F)(F)F)c2)nc2ccccc21 (stereo not given),16µM,–,–,–,?,–
CC1CC(C)CN(S(=O)(=O)c2ccc3c(c2)CCN3C(=O)C2CC2)C1 (stereo not given),–,–,–,–,?,–
O=C(CSc1nc2c([nH]c3ccccc32)c(=O)n1-c1cccc(Cl)c1)NCC1CCCO1 (stereo not given),–,·,–,·,–,–
CC(C)/C=C/C(=O)N1CCC(N2CCC(C(=O)N3CCOCC3)CC2)CC1,–,–,·,–,–,–
C1CCC(C(CC2CCCCN2)C2CCCCC2)CC1 (stereo not given),11.6µM,-86.1,–,–,10.3µM,–
N#C/C(=C/C1=C(N2CCOCC2)C(=C/c2cccc([N+](=O)[O-])c2)/CC1)C(=O)Nc1ccccc1F,8.2µM,–,–,–,10µM,39
CC(C)NS(=O)(=O)c1ccc(NCCCn2ccnc2)c([N+](=O)[O-])c1,–,–,·,–,–,–
c1ccc(OCc2nn3c(Cn4cnc5ccccc54)nnc3s2)cc1,?,–,–,–,16µM,–
Cc1cc(NC(=O)c2coc(=O)c(Br)c2)ccc1C(C)C,1.8µM,·,·,–,0.52µM,–
O=C(NCC1(N2CCOCC2)CCCC1)c1cnn(-c2nccc(-c3cccs3)n2)c1C1CC1,–,·,·,·,–[9.04 µM],·
CCC(C)C1=CC(=Nc2c(C)n(C)n(-c3ccccc3)c2=O)C=C(C(C)CC)C1=O (stereo not given),?,–,·,–,?,–
Cc1cc(S(=O)(=O)N2CCOCC2)ccc1OCC(=O)Nc1ccc(Br)cc1F,–,–,·,–,–,–
CC1CCN(Cc2ccc(NC(=O)C3CCN(c4nnc(-n5cccc5)s4)CC3)cc2)CC1,?,–,–,?,18µM,–
COc1cc(-c2csc(NC3CCCCC3)n2)cc(OC)c1OC,?,-80,·,–,?,–
C/C(=N\NC(=O)c1cc(C)oc1C)c1ccc2ccccc2c1,?,–,·,–,?,–
O=[N+]([O-])c1cc(-c2ncccn2)c([N+](=O)[O-])s1,2.9µM,-86,–,-104,2.3µM,–
O=[N+]([O-])c1ccc(Sc2cccc3cccnc23)c([N+](=O)[O-])c1,4.61µM,–,–,-54.6,4.61µM,–
Cc1nc2ccc(S(=O)(=O)Nc3cccc(-c4nc5cccnc5s4)c3C)cc2s1,25.9µM,–,–,–,?,–
COc1cccc(/C=N/NC(=O)c2ccc([N+](=O)[O-])cc2Cl)c1O,4.61µM,–,–,–,4.61µM,–
COC(=O)c1sc(S(=O)(=O)N2CCN(c3ccc(OC)cc3)CC2)c(C(=O)OC)c1C,?,–,–,–,–,–
CN(Cc1ccccc1)S(=O)(=O)c1cccc(C(=O)O)c1,–,–,·,–,–,–
CCOC(=O)C1CCN(S(=O)(=O)c2ccc3c(c2)NC(=O)C(C)C(=O)N3)CC1 (stereo not given),23µM!,–,–,–,–,–
SMILES,DT40 TDP1 no CPT,IL1B secr inh,ClpP mod,DRD3 antagonist,DT40 TDP1 CPT,D3 ag
CC1(C)CC(=O)C(C=Nc2ccc(O)c(N=CC3=C(O)CC(C)(C)CC3=O)c2)=C(O)C1,?,–,–,–,16µM,–
CC(C)(C)n1nnnc1C(c1cccnc1)N(Cc1ccccc1)Cc1ccco1 (stereo not given),?,–,–,–,?,–
CN(CC(=O)NC(=O)NCc1ccccc1)CC(=O)Nc1ccc(Cl)c(C(F)(F)F)c1,20.6µM,-89.4,·,–,18.4µM,–
CN(CC(=O)Nc1cccc(F)c1)C(=O)c1ccccc1CCc1ccccc1,21µM,–,–,–,15µM,–
CNC(=O)N(O)C1N(/N=C/c2ccc(N(C)C)cc2)C(=S)SC1(C)C (stereo not given),–,–,–,–,–,–
c1ccc(CNc2nc(-c3cccs3)nc3ccccc23)nc1,?,-77,·,–,?,–
Cc1cccc(C)c1NC(=O)C(=O)NCC1CCCN1S(=O)(=O)c1ccccc1 (stereo not given),12µM,–,·,–,?,–
CCN(CC)S(=O)(=O)c1cc(NC(=O)CN2CCN(c3ccccn3)CC2)ccc1C,23µM,–,–,–,13µM,91
COc1ccccc1OCCCn1c(C)c(C#N)c2ccccc21,26µM,–,–,–,21µM,–
Cc1cccc(N2CCN(S(=O)(=O)c3ccc4c(c3)CC(C)N4C(=O)C3CC3)CC2)c1C (stereo not given),23µM,–,–,–,?,–
C[C@@H]1CN([C@@H](C)CO)C(=O)c2cc(N(C)C)ccc2O[C@@H](C)CCCCO[C@@H]1CN(C)S(=O)(=O)c1cccs1,16µM,–,–,–,18µM,–
Cc1onc(-c2ccccc2)c1CNC(=O)C1COc2ccccc2O1 (stereo not given),?,·,·,–,–,–
CCOC(=S)SCC(=O)N1CCc2ccccc2C1C1C(=O)CCCC1=O (stereo not given),–,–,–,–,–,–
CN(C(=O)c1ccccc1-c1ncc[nH]1)C1CCCN(Cc2ccccc2F)C1 (stereo not given),–,–,–,–,–,–
CCOC(=O)c1c(-c2ccc(C)o2)csc1NC(=O)CN1CCN(CC)CC1,29µM,–,–,-106,?,–
COc1cc(CNCc2c[nH]c3ccccc23)cc(OC)c1,9.2µM,-83.8,–,–,5.8µM,–
O=C(NCC(c1cccnc1)N1CCc2ccccc21)C(=O)Nc1ccccc1F (stereo not given),?,·,–,·,7.3µM,–
S=C(NC1CCCC1)N1CCN(c2ccc(Cl)cc2)CC1,?,?,·,–,–,–
Cc1cc(Nc2ccc(Br)c(C)c2)n2nc(-c3ccco3)nc2n1,20.6µM,·,?,·,?,–
Cc1cc(C)c(S(=O)(=O)NCc2cccs2)cc1C,–,–,–,–,–,–
Cc1cccc(N2CCN(S(=O)(=O)c3c(C(=O)N4CCC(C)CC4)c(C)n(C)c3C)CC2)c1C,23µM,·,–,·,–,–
COC(=O)c1ccccc1NC(=O)CC(=O)Nc1ccccc1C(=O)OC,?,–,?,–,–,–
CC(C)(C)c1ccc(OCCn2cc(C(=O)c3ccco3)c3ccccc32)cc1,23µM,·,?,·,?,–
